Unmarked numbers belong to inactive results. Inconclusive results are not listed. Activity calls are given as the source filed them. Calls follow the shape of the dose curve; as a rule, active = well fitted curve in the direction sought with a large enough effect in the repeat runs; inconclusive = weak or mixed curves; inactive = no such curve, though single readings can be large; an effect the other way counts as inactive or inconclusive.

This is an account of results in PubChem BioAssay (Tox21).

Experiment [1] is described as follows: Caspase-3/7 induction in CHO-K1 cells by small molecules, qHTS cell viability counter screen (AID 1346979). Also: nearly all actives have a fitted effect of over 35% in size. Also: potency is read from the fitted curve at half-maximal effect. An outline of the steps: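 Following a 5hr settling period, CHO-K1 cells at 1,500 per well received DMSO-dissolved compounds. Cell viability was quantified 16hr later by CellTiter-Fluor fluorescence, measured after 1hr with reagent at 37C.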
The nature of experiment [2]: Caspase-3/7 induction in CHO-K1 cells by small molecules, qHTS assay (AID 1346980). Also: nearly all actives have a fitted effect of over 15% in size. Also: potency is read from the fitted curve at half-maximal effect. An outline of the steps: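 Wild-type cells were seeded at 1,500 per well and settled 5 hr at 37 C, 5% CO2, then exposed to DMSO-dissolved compounds for 17 hr. Caspase-Glo 3/7 reagent was added, and luminescence was read after 30min at room temperature.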
A short description of experiment [3]: Caspase-3/7 induction in HepG2 cells by small molecules, qHTS cell viability counter screen (AID 1346981). Also: nearly all actives have a fitted effect of over 30% in size. Also: potency is read from the fitted curve at half-maximal effect. An outline of the steps: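 Steps: seed 2,000 HepG2 cells per well; incubate 5 hr at 37 C; pin-add compounds in DMSO; incubate 16 hr; add CellTiter-Fluor; after 1 hr at 37 C and 5% CO2, read fluorescence.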
In general terms: Quantitative high-throughput screening tests each substance at several concentrations.

Experiment [4] deals with Nuclear receptor subfamily 1 group I member 2 (Homo sapiens) (UniProt O75469). Kind of experiment: Human pregnane X receptor (PXR) small molecule agonists, qHTS assay (AID 1346982). Also: nearly all actives have a fitted effect of over 35% in size. Also: potency is read from the fitted curve at half-maximal effect. An outline of the steps:
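Agonist mode qHTS: PXR-Luc HepG2 cells plated 5 hr before DMSO-dissolved compounds were pinned in, cultured 24 hr at 37 C, 5% CO2; ONE-Glo luminescence readout.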

For experiment [5] the target is unchanged. Kind of experiment: CYP3A4 induction through human pregnane X receptor (PXR) by small molecules, qHTS assay (AID 1346984). Also: nearly all actives have a fitted effect of over 40% in size. Also: potency is read from the fitted curve at half-maximal effect. An outline of the steps: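 Steps: seed DPX-2 cells, 5 hr at 37C; pin-transfer compounds; 24 hr at 37C; add Luciferin-IPA (3uM final), 3 hr at 37C; add One-Glo, 30 min RT; read luminescence.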
For experiment [6] the target is unchanged. Briefly: Human pregnane X receptor (PXR) activation by small molecules, qHTS assay (AID 1346985). Also: nearly all actives have a fitted effect of over 40% in size. Also: potency is read from the fitted curve at half-maximal effect. An outline of the steps: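 DPX-2 cells (HepG2 co-transfected with a PXR response element and a CYP3A4-promoter luciferase construct) were seeded at 2,000 per well, rested 5 hr at 37C, then exposed to DMSO-dissolved compounds for 24 hr. Activation was read as luciferase luminescence.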

Experiment [7] deals with Cytochrome P450 2D6 (Homo sapiens) (UniProt P10635). Kind of experiment: Cytochrome P450 Family 2 Subfamily D Member 6 (CYP2D6) small molecule antagonists: luciferase reporter qHTS assay (AID 1671196). Also: nearly all actives have a fitted effect of over 50% in size. Also: potency is read from the fitted curve at half-maximal effect. An outline of the steps: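 P450-Glo format: CYP2D6 converts a proluciferin substrate to luciferin in an NADPH-driven reaction lasting 1 h at room temperature. Light output, proportional to CYP2D6 activity, reflects interference by test chemicals.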
Chain of Cytochrome P450 2D6 (Homo sapiens) (P10635 whole entry, looked up): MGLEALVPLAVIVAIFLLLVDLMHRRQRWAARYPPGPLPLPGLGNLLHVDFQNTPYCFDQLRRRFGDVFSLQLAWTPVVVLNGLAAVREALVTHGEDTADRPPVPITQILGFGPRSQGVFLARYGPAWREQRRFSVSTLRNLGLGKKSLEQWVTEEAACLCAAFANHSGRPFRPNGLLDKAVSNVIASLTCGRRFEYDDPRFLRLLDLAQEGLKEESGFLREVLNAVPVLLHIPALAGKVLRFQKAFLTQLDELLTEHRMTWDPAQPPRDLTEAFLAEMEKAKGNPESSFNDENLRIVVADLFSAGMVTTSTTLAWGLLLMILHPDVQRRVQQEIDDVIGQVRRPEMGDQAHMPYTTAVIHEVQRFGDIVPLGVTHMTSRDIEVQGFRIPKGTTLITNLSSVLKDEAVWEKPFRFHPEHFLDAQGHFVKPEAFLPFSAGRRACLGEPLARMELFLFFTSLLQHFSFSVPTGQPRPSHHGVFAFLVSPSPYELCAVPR

Experiment [8] deals with Cytochrome P450 2C19 (Homo sapiens) (UniProt P33261). Briefly: Cytochrome P450 Family 2 Subfamily C Member 19 (CYP2C19) small molecule antagonists: luciferase reporter qHTS assay (AID 1671197). Also: nearly all actives have a fitted effect of over 65% in size. Also: potency is read from the fitted curve at half-maximal effect. An outline of the steps: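 Relative luminescence units recorded 20 min after the detection reagent stopped a 1 h, 37C CYP2C19 reaction on proluciferin substrate, which was started by NADPH regeneration following 10 min room-temperature compound preincubation; ketoconazole positive control.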
Chain of Cytochrome P450 2C19 (Homo sapiens) (P33261 whole entry, looked up): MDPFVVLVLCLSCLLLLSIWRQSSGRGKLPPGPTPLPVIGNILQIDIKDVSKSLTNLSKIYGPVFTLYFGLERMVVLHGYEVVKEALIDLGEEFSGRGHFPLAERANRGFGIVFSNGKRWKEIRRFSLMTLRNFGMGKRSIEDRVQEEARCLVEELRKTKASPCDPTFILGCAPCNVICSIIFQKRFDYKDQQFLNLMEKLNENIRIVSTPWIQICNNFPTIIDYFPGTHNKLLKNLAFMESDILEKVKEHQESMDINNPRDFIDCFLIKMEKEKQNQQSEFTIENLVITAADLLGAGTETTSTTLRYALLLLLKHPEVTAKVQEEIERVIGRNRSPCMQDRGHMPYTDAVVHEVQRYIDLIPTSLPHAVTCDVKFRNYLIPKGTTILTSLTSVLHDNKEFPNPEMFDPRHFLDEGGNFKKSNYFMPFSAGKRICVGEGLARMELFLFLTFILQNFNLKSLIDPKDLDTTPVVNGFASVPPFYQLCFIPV
(Reporter assays use an easily measured gene product as a stand-in for the process of interest.)

Experiment [9] deals with Cytochrome P450 2C9 (Homo sapiens) (UniProt P11712). Briefly: Cytochrome P450 Family 2 Subfamily C Member 9 (CYP2C9) small molecule antagonists: luciferase reporter qHTS assay (AID 1671198). Also: nearly all actives have a fitted effect of over 50% in size. Also: potency is read from the fitted curve at half-maximal effect. An outline of the steps:
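CYP2C9 activity was measured with a P450-Glo proluciferin substrate. Enzyme–substrate mix was held with compound for 10 min at room temperature, then NADPH regeneration solution was added for 1 h at 37C. Luciferin product was read as luminescence.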

The target of experiment [10] is Voltage-gated inwardly rectifying potassium channel KCNH2 (Homo sapiens) (UniProt Q12809). Briefly: Human Ether-a-go-go-Related Gene (hERG) channel small molecule antagonists: fluorescence cell-based qHTS assay (AID 1671200). Also: nearly all actives have a fitted effect of over 50% in size. Also: potency is read from the fitted curve at half-maximal effect. An outline of the steps: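 In this thallium-flux screen, overnight-cultured U2OS cells bearing the channel are dye-loaded in darkness for an hour, rested 10 min at room temperature, and then monitored kinetically at 480/540 nm for two minutes post-stimulus.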
Chain of Voltage-gated inwardly rectifying potassium channel KCNH2 (Homo sapiens) (Q12809 whole entry, looked up): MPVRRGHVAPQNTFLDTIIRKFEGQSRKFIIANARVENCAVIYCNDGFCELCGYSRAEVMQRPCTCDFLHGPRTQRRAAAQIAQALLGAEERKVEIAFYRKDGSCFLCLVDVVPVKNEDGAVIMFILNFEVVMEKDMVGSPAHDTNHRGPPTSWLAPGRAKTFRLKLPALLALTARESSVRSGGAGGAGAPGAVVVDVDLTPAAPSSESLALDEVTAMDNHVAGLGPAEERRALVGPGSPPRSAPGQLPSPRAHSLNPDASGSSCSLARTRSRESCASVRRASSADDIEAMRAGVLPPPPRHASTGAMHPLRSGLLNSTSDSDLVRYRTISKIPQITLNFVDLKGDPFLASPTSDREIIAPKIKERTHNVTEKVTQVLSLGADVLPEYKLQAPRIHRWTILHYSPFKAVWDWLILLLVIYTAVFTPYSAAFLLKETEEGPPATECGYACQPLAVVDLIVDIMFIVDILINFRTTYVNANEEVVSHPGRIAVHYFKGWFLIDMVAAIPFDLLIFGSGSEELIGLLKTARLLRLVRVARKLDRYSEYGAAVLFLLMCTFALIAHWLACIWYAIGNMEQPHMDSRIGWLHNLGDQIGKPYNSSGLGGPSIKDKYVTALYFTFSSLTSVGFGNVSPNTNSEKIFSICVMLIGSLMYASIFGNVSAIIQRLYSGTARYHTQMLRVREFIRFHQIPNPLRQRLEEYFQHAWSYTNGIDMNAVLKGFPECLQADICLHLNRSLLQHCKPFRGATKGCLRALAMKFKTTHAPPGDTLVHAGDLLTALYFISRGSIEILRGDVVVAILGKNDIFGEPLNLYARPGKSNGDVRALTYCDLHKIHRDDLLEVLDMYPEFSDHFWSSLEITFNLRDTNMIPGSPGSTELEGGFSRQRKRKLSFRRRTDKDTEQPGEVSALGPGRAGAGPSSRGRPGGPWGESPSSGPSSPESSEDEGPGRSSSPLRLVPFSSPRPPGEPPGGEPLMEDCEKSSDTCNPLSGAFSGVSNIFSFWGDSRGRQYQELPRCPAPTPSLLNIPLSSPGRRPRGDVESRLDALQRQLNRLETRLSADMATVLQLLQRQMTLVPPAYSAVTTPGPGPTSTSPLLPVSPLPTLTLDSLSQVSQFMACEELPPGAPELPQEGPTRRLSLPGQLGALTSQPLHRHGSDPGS
Background: hERG is a cardiac potassium channel; its block is linked to QT prolongation.

The target of experiment [11] is Cytochrome P450 1A2 (Homo sapiens) (UniProt P05177). Kind of experiment: Cytochrome P450 Family 1 Subfamily A Member 2 (CYP1A2) small molecule antagonists: luciferase reporter qHTS assay (AID 1671199). Also: nearly all actives have a fitted effect of over 50% in size. Also: potency is read from the fitted curve at half-maximal effect. An outline of the steps: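 Inhibition of CYP1A2 conversion of proluciferin to luciferin, detected by luminescence. Reaction run 1 h at room temperature with NADPH regeneration after brief compound preincubation.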
Chain of Cytochrome P450 1A2 (Homo sapiens) (P05177 whole entry, looked up): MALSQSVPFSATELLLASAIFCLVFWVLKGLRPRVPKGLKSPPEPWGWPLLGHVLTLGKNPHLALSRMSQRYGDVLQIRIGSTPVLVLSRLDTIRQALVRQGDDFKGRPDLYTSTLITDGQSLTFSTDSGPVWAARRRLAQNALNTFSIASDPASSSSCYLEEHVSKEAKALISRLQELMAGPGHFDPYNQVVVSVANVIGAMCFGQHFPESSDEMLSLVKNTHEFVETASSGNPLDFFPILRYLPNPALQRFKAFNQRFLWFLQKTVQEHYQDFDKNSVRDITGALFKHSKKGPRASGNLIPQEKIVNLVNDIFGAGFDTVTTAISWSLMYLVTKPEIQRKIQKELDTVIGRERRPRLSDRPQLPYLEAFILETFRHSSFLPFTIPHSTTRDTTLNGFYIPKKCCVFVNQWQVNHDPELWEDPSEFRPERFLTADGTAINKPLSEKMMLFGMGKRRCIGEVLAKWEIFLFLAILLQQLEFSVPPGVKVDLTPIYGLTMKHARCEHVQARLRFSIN

In experiment [12] the target is Cytochrome P450 3A4 (Homo sapiens) (UniProt P08684). Kind of experiment: Cytochrome P450 Family 3 Subfamily A Member 4 (CYP3A4) small molecule antagonists: luciferase reporter qHTS assay (AID 1671201). Also: nearly all actives have a fitted effect of over 50% in size. Also: potency is read from the fitted curve at half-maximal effect. An outline of the steps:
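CYP3A4 activity was followed with a P450-Glo proluciferin substrate. Test compounds in DMSO were preincubated 10 min; NADPH regeneration then ran 1 h, and light output was read 20 min after detection reagent.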

Experiment [13] concerns the target Nuclear receptor subfamily 1 group I member 2 (Rattus norvegicus) (UniProt Q9R1A7). Kind of experiment: Rat pregnane X receptor (rPXR) activation by small molecules, qHTS assay (AID 1346983). Also: nearly all actives have a fitted effect of over 20% in size. The following applies: rPXR luciferase reporter cells, One-Glo luminescence, 24 h; max activation: stronger effect = higher value. An outline of the steps:
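Cell-based rPXR luciferase reporter assay, 2,000 cells per well, rested 5hr at 37 C before compound addition in DMSO, then 24 hr at 37 C. One-Glo reagent was added and luminescence read after 30 min at room temperature.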
% is scaled to controls: 0 for no effect and ±100 for the full control effect.

Chain of Cytochrome P450 3A4 (Homo sapiens) (P08684 whole entry, looked up): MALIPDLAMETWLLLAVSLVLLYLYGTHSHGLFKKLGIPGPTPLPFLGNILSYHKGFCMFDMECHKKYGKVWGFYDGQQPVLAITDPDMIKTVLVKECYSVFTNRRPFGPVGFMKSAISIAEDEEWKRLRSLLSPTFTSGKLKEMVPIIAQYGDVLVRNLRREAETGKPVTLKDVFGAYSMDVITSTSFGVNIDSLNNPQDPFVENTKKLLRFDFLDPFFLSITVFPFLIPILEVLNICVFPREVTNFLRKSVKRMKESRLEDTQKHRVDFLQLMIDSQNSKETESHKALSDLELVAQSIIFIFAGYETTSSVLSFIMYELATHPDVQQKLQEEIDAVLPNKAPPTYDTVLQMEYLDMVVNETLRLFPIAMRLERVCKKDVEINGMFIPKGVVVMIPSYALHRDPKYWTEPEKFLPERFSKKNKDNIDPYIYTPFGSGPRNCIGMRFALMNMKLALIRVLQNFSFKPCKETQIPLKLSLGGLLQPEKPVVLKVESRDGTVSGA
Chain of Nuclear receptor subfamily 1 group I member 2 (Homo sapiens) (O75469 whole entry, looked up): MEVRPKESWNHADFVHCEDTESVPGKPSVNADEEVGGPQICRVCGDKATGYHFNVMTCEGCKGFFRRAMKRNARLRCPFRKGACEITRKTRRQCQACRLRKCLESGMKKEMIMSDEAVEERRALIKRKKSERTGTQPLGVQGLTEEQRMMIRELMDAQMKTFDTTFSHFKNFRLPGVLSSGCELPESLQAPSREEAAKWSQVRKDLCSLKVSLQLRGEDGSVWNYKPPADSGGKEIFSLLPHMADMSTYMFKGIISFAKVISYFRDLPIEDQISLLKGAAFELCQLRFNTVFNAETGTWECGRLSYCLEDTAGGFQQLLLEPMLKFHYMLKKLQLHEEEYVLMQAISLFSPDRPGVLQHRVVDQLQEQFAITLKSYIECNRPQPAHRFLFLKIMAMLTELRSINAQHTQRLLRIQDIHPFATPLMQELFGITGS
Chain of Cytochrome P450 2C9 (Homo sapiens) (P11712 whole entry, looked up): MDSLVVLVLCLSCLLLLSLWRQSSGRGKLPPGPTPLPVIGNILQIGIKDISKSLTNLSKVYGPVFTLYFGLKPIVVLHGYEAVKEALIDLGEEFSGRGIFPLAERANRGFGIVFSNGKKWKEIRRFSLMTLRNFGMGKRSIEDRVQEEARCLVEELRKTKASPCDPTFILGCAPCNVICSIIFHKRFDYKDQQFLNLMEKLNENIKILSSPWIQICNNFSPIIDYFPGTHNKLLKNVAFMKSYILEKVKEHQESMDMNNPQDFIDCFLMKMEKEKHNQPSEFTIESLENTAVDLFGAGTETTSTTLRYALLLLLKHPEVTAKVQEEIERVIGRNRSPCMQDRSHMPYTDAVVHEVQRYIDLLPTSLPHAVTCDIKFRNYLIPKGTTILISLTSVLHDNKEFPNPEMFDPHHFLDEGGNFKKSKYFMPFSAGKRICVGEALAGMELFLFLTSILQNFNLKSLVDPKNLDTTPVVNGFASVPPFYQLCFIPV
Chain of Nuclear receptor subfamily 1 group I member 2 (Rattus norvegicus) (Q9R1A7 whole entry, looked up): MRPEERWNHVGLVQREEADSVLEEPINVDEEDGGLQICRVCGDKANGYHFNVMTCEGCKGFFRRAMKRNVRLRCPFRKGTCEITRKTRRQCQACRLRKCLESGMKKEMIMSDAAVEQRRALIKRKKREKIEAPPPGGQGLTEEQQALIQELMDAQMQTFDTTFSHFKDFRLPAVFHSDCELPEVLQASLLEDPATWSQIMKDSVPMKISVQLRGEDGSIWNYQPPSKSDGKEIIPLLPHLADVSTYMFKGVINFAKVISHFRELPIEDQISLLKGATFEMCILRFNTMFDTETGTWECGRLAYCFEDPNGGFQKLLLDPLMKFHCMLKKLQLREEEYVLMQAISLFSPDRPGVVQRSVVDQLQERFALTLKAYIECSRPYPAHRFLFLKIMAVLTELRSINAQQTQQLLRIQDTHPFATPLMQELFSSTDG

`CCCCN(CCCC)CCC(O)c1cc2c(Cl)cc(Cl)cc2c2cc(C(F)(F)F)ccc12` (configuration not stated): the Potency in experiment [1] is 26.6 µM (active); in experiment [4], 21.1 µM (active); in experiment [7] it was 1.55 µM (active); in experiment [10], 1.07 µM (active). Moreover, the Potency entry in [2], in [3], in experiment [5], in experiment [6], in [8] and in [9] was “inactive” throughout.
In the case of `Cc1cc(=O)[nH]c(=O)[nH]1`, the Potency result in experiment [1], in experiment [2], in [3], in experiment [4], in [7] and in experiment [8] was “inactive” each time. Besides, the Potency entry in experiment [9], in experiment [11] and in [10] was “inactive” in each case.
As to `CCCCOc1ccc(C(=O)CCN2CCCCC2)cc1`, the Potency is 29.8 µM (active) in [1], 6.68 µM (active) in [4], 5.49 µM (active) in experiment [7] and 17.4 µM (active) in experiment [9]. Further, the Potency result in experiment [2], in experiment [3], in experiment [5], in experiment [6], in experiment [11] and in experiment [12] was “inactive” each time.
As to `CN1[C@@H]2CC[C@H]1CC(OC(=O)C(CO)c1ccccc1)C2` (some centres not stated), the Potency entry in [1], in experiment [2] and in experiment [3] was “inactive” throughout.
With `C=CC(C)(CCC=C(C)C)OC(=O)/C=C/c1ccccc1` (configuration not stated), the Potency result in [1], in experiment [2], in experiment [3], in [7] and in [10] was “inactive” in each case. Moreover, the Potency in [4] is 61.1 µM (active); in experiment [8], 6.33 µM (active); in experiment [9], 6.33 µM (active); in [11], 31.7 µM (active).
With `COc1cccc(CCc2ccccc2OCC(CN(C)C)OC(=O)CCC(=O)O)c1` (configuration not stated), the Potency entry in [1], in [2], in experiment [3], in experiment [4], in [9] and in [10] was “inactive” each time. In addition, the Potency is 12.6 µM (active) in [5], 0.692 µM (active) in [7], 34.7 µM (active) in experiment [8] and 30.9 µM (active) in experiment [11].
With `C[C@@]12C(=O)OC(=O)[C@]1(C)C1CCC2O1`, the Potency is 10.6 µM (active) in experiment [1]; 23.7 µM (active) in [2]; 2.98 µM (active) in experiment [3]; 1.06 µM (active) in [4]; 0.794 µM (active) in experiment [6]. The Potency entry in experiment [5], in experiment [7], in [8], in experiment [9], in experiment [11] and in experiment [10] was “inactive” throughout. Besides, in experiment [12], the Potency result was “inactive”.
As for `Cc1nc(Nc2ncc(C(=O)Nc3c(C)cccc3Cl)s2)cc(N2CCN(CCO)CC2)n1`, the Potency in experiment [1] was 13.3 µM (active); in experiment [3], 18.8 µM (active); in [4], 1.06 µM (active). Moreover, the Potency entry in [2], in [5], in experiment [7], in experiment [11] and in experiment [10] was “inactive” each time.
`O=C1OC(=O)c2ccc3c4c(ccc1c24)C(=O)OC3=O`: the Potency result in experiment [1], in experiment [2], in [3], in experiment [4], in experiment [7] and in [8] was “inactive” in each case. Besides, the Potency entry in [9], in experiment [11] and in experiment [10] was “inactive” in each case.
Regarding `CCN(CC)CCCN(c1ccccc1)C1Cc2ccccc2C1`, the Potency entry in experiment [1], in [2], in [3], in [4], in experiment [5] and in experiment [9] was “inactive” in each case. In addition, the Potency entry in [12] is “inactive”. For the same compound, the max activation in [13] is -18.4%. For the same compound, the Potency was 5.01 µM (active) in experiment [6], 0.389 µM (active) in [7] and 2.13 µM (active) in [10].
Turning to `CC(=O)Oc1ccc(C2(c3ccc(OC(C)=O)cc3)C(=O)Nc3ccccc32)cc1`, the Potency entry in experiment [1], in [2], in experiment [3], in experiment [4], in experiment [5] and in [6] was “inactive” in each case. The Potency entry in experiment [7], in [11] and in experiment [10] was “inactive” in each case. The results for the Potency in experiment [8] and in experiment [9] were 11 µM (active) and 5.49 µM (active), respectively.
Regarding `CCN(CC)c1ccc(N)cc1`, the Potency in experiment [1] was 22.3 µM (active); in [3] it was 25 µM (active); in experiment [7] it was 13 µM (active); in experiment [8], 9.18 µM (active); in [9] it was 23.1 µM (active); in experiment [11] it was 41 µM (active). In addition, the Potency in [10] was 25.2 µM (active); in [12], 11.6 µM (active). The Potency result in experiment [2] and in [4] was “inactive” throughout.
Take `CC[N+](CC)(CC)Cc1ccccc1`: the Potency result in [1], in experiment [2], in experiment [3], in experiment [4], in experiment [8] and in experiment [9] was “inactive” each time. The Potency entry in experiment [11], in experiment [10] and in [12] was “inactive” each time. In addition, the Potency in experiment [7] was 35.6 µM (active).
For the compound `Clc1cccnc1`, the Potency result in experiment [1], in experiment [2], in experiment [3], in experiment [4], in experiment [7] and in [8] was “inactive” each time. Further, the Potency result in [9], in experiment [10] and in experiment [12] was “inactive” in each case. Moreover, in experiment [11], the Potency was 35.6 µM (active).
As to `C=C(C)CCCC`, the Potency result in [1], in [2], in [3], in [4], in experiment [7] and in experiment [8] was “inactive” in each case. Further, the Potency entry in [9], in [11], in experiment [10] and in experiment [12] was “inactive” each time.
For `CSc1c(Cl)c(Cl)c(Cl)c(Cl)c1Cl`, the Potency entry in experiment [1], in [2], in [3], in experiment [7], in experiment [8] and in experiment [9] was “inactive” throughout. Further, the Potency result in experiment [10] and in experiment [12] was “inactive” throughout. Also, the Potency was 68.2 µM (active) in experiment [4] and 14.1 µM (active) in experiment [11].
For `CCCCN(C)C`, the Potency result in experiment [1], in experiment [2], in [3], in experiment [4], in experiment [7] and in experiment [8] was “inactive” in each case. For the same compound, the Potency result in experiment [9], in experiment [11], in experiment [10] and in [12] was “inactive” each time.
Consider `C=CC(=O)OCCC#N`, for which the Potency in experiment [1] was 61.5 µM (active). Moreover, the Potency entry in experiment [2], in experiment [3], in experiment [4], in experiment [7], in experiment [8] and in [9] was “inactive” in each case. Besides, the Potency entry in [11], in [10] and in experiment [12] was “inactive” throughout.
On to `CC(=O)OC1CCCCC1`, for which the Potency entry in experiment [1], in experiment [2], in experiment [3], in experiment [4], in experiment [7] and in experiment [8] was “inactive” in each case. In addition, the Potency result in experiment [9], in experiment [11], in [10] and in experiment [12] was “inactive” each time.
Take `CC(C)C(=O)OCc1ccccc1`: the Potency entry in [1], in [2], in experiment [3], in [4], in experiment [7] and in experiment [8] was “inactive” in each case. The Potency result in experiment [9], in [11], in experiment [10] and in experiment [12] was “inactive” each time.
Regarding `O=C1OC(=O)c2cccc3cccc1c23`, the Potency result in experiment [1], in experiment [2], in [3], in [7], in [8] and in experiment [9] was “inactive” each time. Further, the Potency result in [10] and in experiment [12] was “inactive” each time. Besides, the Potency in experiment [4] was 19.5 µM (active); in experiment [11] it was 35.9 µM (active).
